Experimental data: PubChem BioAssay AID1159580 (chemical genetic matrix, 2015)
Values joined by “and” are separate entries in the source; they are usually repeats but may differ in a detail not shown here. Equal entries are not always repeated. Among all 5,500 compounds or so, about 2,000 (36%) were called active. About 18% were inconclusive and are not listed. No stated cut-off is given here; in the data, active means normalized growth mostly below about 0.91 (no sharp cut-off); inconclusive means no clear call, values can overlap the other calls; inactive means mostly above about 0.92. The list shows a part of the results.

Experiment: chemical genetic growth profiling, strain panel (AID 1159580);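 further: tested at 20 µM; growth read once vehicle control cultures reached saturation at 30 °C; 1 = growth at the plate median or of vehicle wells; lower values mean less growth of the strain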
Settings: S. cerevisiae deletion strains, growth OD

Measured: normalized growth

CC(=O)Oc1ccc2c(c1)CCC1C2CC[C@@]2(C)C1CC[C@@H]2OC(C)=O (some centres undefined)
inactive: locus YAL021C, strain ccr4, hits give low values 1.01 | locus YAL026C, strain drs2, hits give low values 0.984 | locus YAL030W, strain snc1, hits give low values 0.984 | locus YBL061C, strain skt5, hits give low values 0.977 | locus YBR009C, strain hhf1, hits give low values 0.969 | locus YBR021W, strain FUR4, hits give low values 0.955 | locus YBR023C, strain chs3, hits give low values 0.957 | locus YBR171W, strain sec66, hits give low values 0.921 | locus YBR229C, strain ROT2, hits give low values 0.94 | locus YBR231C, strain swc5, hits give low values 1.02 | locus YBR279W, strain paf1, hits give low values 1.02 | locus YCL011C, strain gbp2, hits give low values 0.991 | locus YCL016C, strain dcc1, hits give low values 0.991 | locus YCL029C, strain bik1, hits give low values 0.972 | locus YCL069W, strain vba3, hits give low values 0.989 | locus YCR088W, strain abp1, hits give low values 0.978 | locus YDL005C, strain med2, hits give low values 1 | locus YDL035C, strain GPR1, hits give low values 0.971 | locus YDL040C, strain nat1, hits give low values 0.994 | locus YDL074C, strain BRE1, hits give low values 0.872 | locus YDL101C, strain DUN1, hits give low values 0.969 | locus YDL134C, strain PPH21, hits give low values 0.985 | locus YDL185W, strain tfp1, hits give low values 0.983 | locus YDL192W, strain arf1, hits give low values 0.984 | locus YDR001C, strain nth1, hits give low values 0.983 | locus YDR069C, strain doa4, hits give low values 0.983 | locus YDR101C, strain arx1, hits give low values 0.967 | locus YDR159W, strain sac3, hits give low values 0.924 | locus YDR162C, strain NBP2, hits give low values 0.969 | locus YDR195W, strain ref2 1.08 | locus YDR297W, strain sur2, hits give low values 0.988 | locus YDR318W, strain mcm21, hits give low values 0.971 | locus YDR334W, strain swr1, hits give low values 0.994 | locus YDR335W, strain msn5, hits give low values 1.03 | locus YDR388W, hits give low values 0.979 | locus YDR502C, strain sam2, hits give low values 0.969 | locus YEL003W, strain gim4, hits give low values 0.973 | locus YEL037C, strain rad23, hits give low values 0.992 | locus YEL061C, strain CIN8 (second series), hits give low values 0.992 | locus YEL061C, strain CIN8, hits give low values 0.964 | locus YER015W, strain faa2, hits give low values 1 | locus YER016W, strain bim1, hits give low values 1 | locus YER110C, hits give low values 0.984 | locus YER111C, strain swi4, hits give low values 0.986 | locus YER155C, strain BEM2 (second series), hits give low values 0.951 | locus YER155C, strain BEM2, hits give low values 0.973 | locus YER167W, strain BCK2, hits give low values 0.971 | locus YFR010W, strain ubp6, hits give low values 1 | locus YGL078C, strain dbp3, hits give low values 0.98 | locus YGL086W, strain mad1, hits give low values 0.958 | locus YGL167C, strain pmr1, hits give low values 0.973 | locus YGL173C, strain kem1, hits give low values 0.987 | locus YGL227W, strain vid30, hits give low values 0.989 | locus YGL240W, strain doc1, hits give low values 0.993 | locus YGL248W, strain PDE1, hits give low values 0.94 | locus YGL253W, strain hxk2, hits give low values 1.01 | locus YGR078C, strain PAC10, hits give low values 0.943 | locus YGR135W, strain pre9, hits give low values 0.986 | locus YGR229C, strain SMI1, hits give low values 0.954 | locus YGR252W, strain gcn5, hits give low values 0.947 | locus YHR013C, strain ard1, hits give low values 1.02 | locus YHR027C, strain rpn1, hits give low values 0.995 | locus YHR030C, strain SLT2, hits give low values 0.988 and 0.952 | locus YHR079C, strain IRE1 (second series), hits give low values 0.977 | locus YHR079C, strain IRE1, hits give low values 0.937 | locus YHR094C, strain hxt1, hits give low values 0.978 | locus YHR129C, strain ARP1, hits give low values 0.982 | locus YHR142W, strain chs7, hits give low values 0.953 | locus YHR200W, strain rpn10, hits give low values 0.963 | locus YIL066C, strain RNR3, hits give low values 0.948 | locus YIL073C, strain SPO22, hits give low values 0.97 | locus YIL125W, strain kgd1, hits give low values 0.966 | locus YIR030C, strain dcg1, hits give low values 0.981 | locus YJL092W, strain hpr5, hits give low values 0.975 | locus YJL095W, strain BCK1 (second series), hits give low values 0.973 | locus YJL095W, strain BCK1, hits give low values 0.926 and 0.951 | locus YJL115W, strain asf1, hits give low values 0.997 | locus YJL129C, strain trk1, hits give low values 0.886 | locus YJL134W, strain LCB3, hits give low values 0.978 | locus YJL154C, strain vps35, hits give low values 0.995 | locus YJL164C, strain tpk1, hits give low values 0.958 | locus YJL166W, strain qcr8, hits give low values 0.988 | locus YJL168C, strain set2, hits give low values 0.963 | locus YJL187C, strain SWE1 (second series), hits give low values 0.956 | locus YJL187C, strain SWE1, hits give low values 0.979 | locus YJR043C, strain POL32, hits give low values 0.976 | locus YJR066W, strain TOR1, hits give low values 0.956
active: locus YDR137W, strain rgp1, hits give low values 0.841 | locus YDR392W, strain spt3, hits give low values 0.674
